Bioassay records (PubChem)
CRFBP-R2 block: antagonists of CRF-BP/CRF-R2 complex, primary screen, cell-based, HEK293, calcium dye fluorescence, uHTS | CRF-induced calcium fluorescence | inhibition, % at 11.8 µM | actives 0.59% (n = 350,000) | AID 588475, 2011;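 active means inhibition of the ligand-induced calcium signal above about 50% at the single tested concentration, limit read from the data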
IDE cell activ: human IDE activators in live cells, primary screen, fluorescence polarization, HEK cells, FAbeta-B substrate; actives 0.073% (n = 340,000); AID 493087, 2011; FAbeta-B cleavage; 0% vehicle, 100% cell-free pure enzyme wells; Insulin-degrading enzyme (Homo sapiens), P14735; activation, % at 5.96 µM;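 active means activation above the mean of all tested compounds plus 3 SD, set per screening campaign, cut at about 17% in these data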
CRFR2-BP ag: agonists of CRF-BP/CRF-R2 complex, primary screen, cell-based, HEK293, calcium dye fluorescence, uHTS; actives 0.46% (n = 350,000); AID 588473, 2011; activation, % at 13.2 µM; CRF-binding protein / CRF receptor 2 complex (human); calcium dye fluorescence (FLIPR); percent of saturating CRF peptide response;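 active means activation of at least 50%, plus an integration ratio under a set limit after plate pattern correction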;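 further: plate controls were neutral control wells without compound for no effect and CRF at EC100 for full effect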
TPT1 inh: Candida albicans TPT1 enzyme inhibitors, primary screen, biochemical, fluorescence polarization; recombinant caTPT1, FP RNA substrate dephosphorylation; inhibition, % at 5 µM; actives 0.81% (n = 300,000);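 active means inhibition above the mean of all tested compounds plus 3 SD, set per screening campaign, cut at about 24% in these data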;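 further: plate controls were DMSO alone for no effect and ferristatin control at 100 nM for full effect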
IDE inh: human IDE inhibitors in live cells, primary screen, fluorescence polarization, HEK cells, FAbetaB substrate | Insulin-degrading enzyme (Homo sapiens), P14735 | FAbetaB cleavage | inhibition, % at 5.59 µM | actives 0.41% (n = 320,000) | AID 434962, 2010;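 active means percent inhibition above the average of all tested compounds plus 3 SD, set per screening campaign, cut at about 16% in these data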;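 further: IDE supplied by intact live HEK cells; FP after avidin binding of uncleaved biotin substrate so inhibition keeps polarization high; 0% = DMSO wells and 100% = 60 µM reference IDE inhibitor Ii1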
Myeloid diff MLP: induction of myeloid progenitor differentiation, primary screen, cell-based, flow cytometry, MLPCN library. calls only at 10 µM. ER-HoxA9 myeloid progenitors, lysozyme-GFP differentiation. actives 1% (n = 360,000);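 active means normalized GFP-positive differentiation at or above the plate's own cutoff, the solvent-only control mean plus 3 SD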;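 further: cells exposed to compound for four days before flow analysis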
caTPT1 confirm: Candida albicans TPT1 inhibitors, confirmation, biochemical, fluorescence polarization, triplicate | shares compounds with TPT1 inh | recombinant caTPT1, RNase T1 coupled | actives 74% (n = 2,400) | inhibition, % at 5 µM | AID 2149, 2009;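 active means inhibition above the primary screen limit, the mean inhibition of all tested compounds plus 3 SD, cut at about 25% in these data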
RNase T1 counter: RNase T1 inhibitors, counter-screen for TPT1 inhibitor project, biochemical, fluorescence polarization; AID 2153, 2009; actives 83% (n = 2,400); inhibition, % at 5 µM; shares compounds with TPT1 inh; RNase T1 cleavage, 1536-well;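 active means inhibition above the solvent-only control well mean plus 3 SD, limit set per screening run, cut at about 23% in these data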;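 further: plate controls were DMSO wells with enzyme for no effect and wells without RNase T1 for full effect; inhibitors block cleavage so intact labeled substrate keeps polarization high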
Target sequence (P00651 whole entry, looked up): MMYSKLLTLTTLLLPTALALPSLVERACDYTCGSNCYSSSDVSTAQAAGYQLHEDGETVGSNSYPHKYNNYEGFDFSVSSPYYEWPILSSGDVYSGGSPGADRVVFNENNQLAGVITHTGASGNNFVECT
Active calls of the source: *; i = inactive; nt = no result given; + = active, no number. Shown are actives, neighbours in structure and some others; about 2.6% of the full set was active somewhere.

SMILES | CRFBP-R2 block | IDE cell activ | CRFR2-BP ag | TPT1 inh | IDE inh | Myeloid diff MLP | caTPT1 confirm | RNase T1 counter
Nc1nc(-c2ccccc2)c(-c2ccccc2)n1N | -30 | 3 | 4 | 51* | 2 | i | 29* | 38*
C[C@H](CO)N1C[C@H](C)[C@@H](CN(C)C(=O)NC2CCCCC2)Oc2ccc(NC(=O)Nc3ccccc3)cc2C1=O | 10 | 2 | 1 | nt | -2 | i | nt | nt
O=[N+]([O-])c1ccc(N/N=C/c2ccccc2O)cc1 | -19 | -5 | 6 | 50* | 5 | i | 69* | 81*
CC(C)c1ccc(NC(=O)NC2(C(=O)NCc3cccnc3)CCCCC2)cc1 | -8 | 1 | 0 | 3 | 7 | i | nt | nt
Cc1cc(C)c2c(N)c(C(=O)NC3CCCC3)sc2n1 | -4 | -1 | -1 | -3 | 4 | i | nt | nt
CC(=O)Nc1ccc(S(=O)(=O)N[C@@H](C)C(=O)OCc2ccc(Cl)cc2)cc1 | 10 | -5 | -1 | -3 | 0 | i | nt | nt
CCOC(=O)C(C)N1C(=O)S/C(=C\c2ccc(-c3ccccc3C(=O)O)o2)C1=O (stereo not given) | -18 | 4 | 6 | 3 | -1 | i | nt | nt
CC(C)(C)NS(=O)(=O)c1cc(C(=O)Nc2sccc2C#N)ccc1Cl | 41 | -3 | 37 | 36* | 12 | i | 32* | 43*
CCN(CC)c1ccc2cc(C(=O)NCc3ccc(F)cc3)c(=N)oc2c1 | nt | -6 | nt | 78* | 2 | i | 109* | 109*
CC1CN(c2nnc(NC(=O)c3ccccc3)s2)CC(C)O1 (stereo not given) | 0 | 4 | 0 | 1 | 11 | i | nt | nt
COc1ccccc1NC(=O)c1ccc(NC(=O)CSc2nc(N)cc(=O)[nH]2)cc1 | -8 | 0 | -1 | nt | 1 | i | nt | nt
COc1ccc(C(=O)NC(C)CCn2cccn2)cc1OC1CCN(C(C)C)CC1 (stereo not given) | 3 | 4 | 1 | -5 | 0 | i | nt | nt
O=[N+]([O-])c1ccc(-c2ccc(/C=N/Nc3nc(NCc4ccccc4)nc(N4CCOCC4)n3)o2)cc1 | -89 | -1 | 57* | 87* | 3 | + | 89* | 93*
Cc1ccccc1C(=O)N1c2ccccc2OCC1C(C)(C)C (stereo not given) | -59 | 3 | 2 | -2 | -4 | i | nt | nt
O=C(O)c1cc(-c2ccco2)nn1-c1cccc(Cl)c1 | -5 | 3 | -2 | 29* | 9 | i | 25* | 32*
CC(C)c1ccc(S(=O)(=O)N2CCN(CC(O)CN3CCOCC3)CC2)cc1 (stereo not given) | -10 | -2 | 0 | nt | 1 | i | nt | nt
CC(C)C(NC(=O)c1ccccc1NC(=O)c1ccccc1)C(=O)NCCCn1ccnc1 (stereo not given) | -4 | 8 | 0 | -2 | 3 | i | nt | nt
N=C1c2ccccc2CN1NC(=O)CC12CC3CC(CC(C3)C1)C2 | -16 | 4 | -2 | 0 | 2 | + | nt | nt
COC(=O)c1ccc2c(=O)n(-c3ccc(OC)cc3)c(=S)[nH]c2c1 | -1 | -1 | 0 | 1 | 1 | + | nt | nt
NC(=Nc1ccc(Br)cc1)c1ccccc1 | 23 | 7 | 46 | 1 | 4 | i | nt | nt
Cc1nnc(NC(=O)C2CCN(S(=O)(=O)c3ccc(F)c(Cl)c3)CC2)o1 | 2 | -7 | 1 | nt | nt | i | nt | nt
CC(C)(C)C(=O)NC(=S)NNC(=O)c1sc2ccccc2c1Cl | -262 | -1 | 226* | 27* | 5 | i | 0 | 1
O=C(NC1CCCCC1)c1cccc2c1C(=O)c1ccc(N3CCCC3)cc1S2(=O)=O | -20 | -6 | 36 | nt | 14 | i | nt | nt
COC(=O)N1C(=O)[C@](Cc2ccccc2)(c2ccccc2)N1C(=O)OC | -57 | 3 | 5 | 2 | 0 | i | nt | nt
